Results reported in PubChem BioAssay (EPA / NIEHS).
Where “and” joins values, the source holds several entries; their conditions need not be identical. Identical values can stand only once. More than one record can exist for a structure, and the calls need not agree. Calls of active or inactive are those of the source. The calls were made as follows: active = hit-call score of the fitted dose curve at least 0.9, where 1 is the maximum; inactive = score below 0.9.

Columns and labels:
[1] = read-out: Collagen I, COL1A1 (gene 1277); assay: BSK_hDFCGF_CollagenI: BioMAP Diversity Plus: hDFCGF Assay for Collagen I Biomarker Activity (AID 2284250); conditions: primary human foreskin fibroblasts
Method in brief: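 Primary human foreskin fibroblasts exposed to chemical for 24 h; Collagen I levels measured by ELISA. Cytotoxicity checked by SRB total-protein staining in parallel cultures.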

[2] = read-out: Interferon-inducible T-cell alpha chemoattractant (ITAC), CXCL11 (gene 6373); assay: BSK_hDFCGF_ITAC: BioMAP Diversity Plus: hDFCGF Assay for Interferon-inducible T-cell alpha chemoattractant (ITAC) Biomarker Activity (AID 2284251); conditions: primary human foreskin fibroblasts
Method in brief: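 Fibroblasts (human foreskin, primary) are treated with chemical, cultured 24 h, then assayed for I-TAC by ELISA. Overt toxicity is checked in parallel cultures by sulforhodamine B staining of total protein at the same time point.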

[3] = read-out: Plasminogen activator inhibitor-1 (PAI1), SERPINE1 (gene 5054); assay: BSK_KF3CT_PAI1: BioMAP Diversity Plus: KF3CT Assay for Plasminogen activator inhibitor-1 (PAI1) Biomarker Activity (AID 2284252); conditions: primary human keratinocytes with fibroblasts
Method in brief: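 Human keratinocyte/foreskin fibroblast co-culture dosed for 24 h; PAI-1 measured by ELISA, fitted in positive direction against DMSO baseline. Parallel SRB total-protein staining (0.1% SRB, 560 nm) assesses overt cytotoxicity.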

[4] = read-out: Interleukin-8 (IL8), CXCL8 (gene 3576); assay: BSK_KF3CT_IL8: BioMAP Diversity Plus: KF3CT Assay for Interleukin-8 (IL8) Biomarker Activity (AID 2284254); conditions: primary human keratinocytes with fibroblasts
Method in brief: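 ELISA detection of IL-8 from a human skin co-culture, keratinocytes with foreskin fibroblasts, at 24 h following chemical exposure, with gain of signal scored against DMSO controls.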

[5] = read-out: Intercellular Adhesion Molecule 1 (ICAM1), ICAM1 (gene 3383); assay: BSK_BE3C_ICAM1: BioMAP Diversity Plus: BE3C Assay for Intercellular Adhesion Molecule 1 (ICAM1) Biomarker Activity (AID 2284278); conditions: primary human bronchial epithelial cells;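 also: cell-surface ICAM-1 protein level quantified by ELISA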
Method in brief: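 Primary human bronchial epithelial cells in BE3C system, 24 h after chemical dosing; cell-surface ICAM-1 measured by ELISA relative to DMSO. Parallel SRB staining (0.1% SRB after 10% TCA fixation, read at 560 nm) assessed cytotoxicity.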

[6] = read-out: Interferon-inducible T-cell alpha chemoattractant (ITAC), CXCL11 (gene 6373); assay: BSK_BE3C_ITAC: BioMAP Diversity Plus: BE3C Assay for Interferon-inducible T-cell alpha chemoattractant (ITAC) Biomarker Activity (AID 2284279); conditions: primary human bronchial epithelial cells
Method in brief: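 BE3C cells (human primary bronchial epithelium), 24 h compound exposure, I-TAC by ELISA, DMSO = negative control/baseline, positive fitting direction.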

[7] = read-out: Interleukin-8 (IL8), CXCL8 (gene 3576); assay: BSK_BE3C_IL8: BioMAP Diversity Plus: BE3C Assay for Interleukin-8 (IL8) Biomarker Activity (AID 2284280); conditions: primary human bronchial epithelial cells
Method in brief: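 IL-8 signal gain, normalised to DMSO vehicle, was scored after a 24 h chemical exposure of primary human bronchial epithelial cells, with detection by ELISA.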

[8] = read-out: Epidermal growth factor receptor (EGFR), EGFR (gene 1956); assay: BSK_BE3C_EGFR: BioMAP Diversity Plus: BE3C Assay for Epidermal growth factor receptor (EGFR) Biomarker Activity (AID 2284281); conditions: primary human bronchial epithelial cells
Method in brief: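 Compound is added to human bronchial epithelial cells, cells incubate 24 h, then EGFR is detected by ELISA. Values reflect positive-direction fitting relative to DMSO.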

KRT18 (gene 3875) = assay: BSK_BE3C_Keratin818: BioMAP Diversity Plus: BE3C Assay for Keratin 818 Biomarker Activity (AID 2284282); conditions: primary human bronchial epithelial cells
Method in brief: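 Primary human bronchial epithelial cells treated 24 h; Keratin 8/18 quantified by ELISA, fit relative to DMSO. Cytotoxicity tracked in parallel cultures by sulforhodamine B total-protein staining.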

[9] = read-out: Matrix Metallopeptidase 9 (MMP9), MMP9 (gene 4318); assay: BSK_BE3C_MMP9: BioMAP Diversity Plus: BE3C Assay for Matrix Metallopeptidase 9 (MMP9) Biomarker Activity (AID 2284283); conditions: primary human bronchial epithelial cells
Method in brief: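 Cells were dosed, incubated 24 h, then assayed for MMP-9 by ELISA; activity was fitted upward against DMSO. The system used human lung primary bronchial epithelial cells, with SRB total-protein staining run alongside for cytotoxicity.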

[10] = read-out: Plasminogen activator inhibitor-1 (PAI1), SERPINE1 (gene 5054); assay: BSK_CASM3C_PAI1: BioMAP Diversity Plus: CASM3C Assay for Plasminogen activator inhibitor-1 (PAI1) Biomarker Activity (AID 2284284); conditions: primary human coronary artery smooth muscle cells;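 also: PAI-1 protein level measured by ELISA 24 h after dosing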
[11] = read-out: Monocyte Chemoattractant Protein-1 (MCP1), CCL2 (gene 6347); assay: BSK_hDFCGF_MCP1: BioMAP Diversity Plus: hDFCGF Assay for Monocyte Chemoattractant Protein-1 (MCP1) Biomarker Activity (AID 2284285); conditions: primary human foreskin fibroblasts
Method in brief: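 Human foreskin fibroblasts (hDFCGF system) were exposed to compound and secreted MCP-1 was measured by ELISA after 24 hours. Activity was fitted relative to DMSO. Cytotoxicity was checked by SRB total-protein staining in parallel cultures.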

[12] = read-out: Intercellular Adhesion Molecule 1 (ICAM1), ICAM1 (gene 3383); assay: BSK_hDFCGF_ICAM1: BioMAP Diversity Plus: hDFCGF Assay for Intercellular Adhesion Molecule 1 (ICAM1) Biomarker Activity (AID 2284287); conditions: primary human foreskin fibroblasts
Method in brief: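 Primary human foreskin fibroblasts (hDFCGF system) dosed with chemical; ICAM-1 quantified by ELISA at 24 h relative to DMSO. Parallel SRB total-protein staining to assess overt cytotoxicity.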

[13] = read-out: TIMP metallopeptidase inhibitor 2 (TIMP2), TIMP2 (gene 7077); assay: BSK_hDFCGF_TIMP2: BioMAP Diversity Plus: hDFCGF Assay for TIMP metallopeptidase inhibitor 2 (TIMP2) Biomarker Activity (AID 2284289); conditions: primary human foreskin fibroblasts
Method in brief: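 Primary human foreskin fibroblasts in the hDFCGF system, dosed for 24 h; TIMP-2 level measured by ELISA, fitted in the positive direction against DMSO; cytotoxicity checked in parallel by sulforhodamine B total protein staining.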

[14] = read-out: Thrombomodulin, THBD (gene 7056); assay: BSK_LPS_Thrombomodulin: BioMAP Diversity Plus: LPS Assay for Thrombomodulin Biomarker Activity (AID 2284296); conditions: primary human HUVEC with PBMC
Method in brief: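 Human umbilical vein endothelial cells co-cultured with PBMC and stimulated with LPS; cell-surface thrombomodulin measured by ELISA 24 hours after compound. Gain or loss versus DMSO; cytotoxicity checked by SRB staining in parallel cultures.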

Measured: AC50

[Cd+2].[Cl-].[Cl-]
inactive: [4] | [5] | [7] | KRT18 (gene 3875) | [14]
active: [1] 1.42 µM and 465 nM | [2] 10 µM and 7.2 µM | [3] 34.5 µM and 29.9 µM | [4] 26.8 µM | [6] 28.9 µM and 31.5 µM | [7] 0.0538 µM | [8] 31.6 µM and 12.3 µM | [9] 32 µM and 27.7 µM | [10] 10.9 µM and 13.8 µM | [11] 4.82 µM and 1.76 µM | [12] 9.72 µM and 13.9 µM | [13] 3.97 µM and 2.93 µM
